Bioassay records deposited in PubChem by National Center for Advancing Translational Sciences (NCATS).
The list is not random: actives were taken first. Their share in the collection is about 14%.
HSD17B inh – qHTS Assay for Inhibitors of HSD17B4, hydroxysteroid (17-beta) dehydrogenase 4 | recombinant HSD17B10, NADH fluorescence kinetic | Potency, µM (highest dose often 57.1 µM), usual class: inhibitors | 75,000 tested, 7.6% active | AID 893, 2007;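 also: the protocol describes HADH2 (HSD17B10) and not the HSD17B4 of the title; nearly all actives have a fitted effect of over 70% in size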
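20 nM HADH2, pH 9.0 Tris/Tween; cpd preinc 15 min RT; start w/ 1 mM NAD+ + 90 uM b-hydroxybutyryl-CoA; kinetic fluor ex360/em450 q30s x 4 min; delta last-first.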
HADH2 inh – qHTS Assay for Inhibitors of HADH2 (Hydroxyacyl-Coenzyme A Dehydrogenase, Type II). 3-hydroxyacyl-CoA dehydrogenase type-2 (Homo sapiens), Q99714. Potency, µM (titrated, usually from 57.1 µM), actives largely listed as inhibitors. 73,000 tested, 3.4% active. AID 886, 2007. recombinant HADH2, NADH fluorescence, beta-hydroxybutyryl-CoA; also: nearly all actives have a fitted effect of over 60% in size
Target sequence (Q99714 whole entry, looked up, one chain of several): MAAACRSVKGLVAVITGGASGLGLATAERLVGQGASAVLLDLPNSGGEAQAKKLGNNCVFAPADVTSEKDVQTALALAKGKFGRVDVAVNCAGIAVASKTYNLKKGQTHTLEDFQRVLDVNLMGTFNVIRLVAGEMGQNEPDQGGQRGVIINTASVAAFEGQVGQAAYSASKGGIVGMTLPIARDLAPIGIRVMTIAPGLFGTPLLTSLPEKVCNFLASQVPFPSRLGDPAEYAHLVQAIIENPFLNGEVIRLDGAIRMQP
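Read-out: 360 nm excitation, 450 nm emission, kinetic over 4 min. Conditions: His-tagged human HADH2 20 nM, pH 9.0 Tris with Tween-20, 1 mM NAD+, 90 uM beta-hydroxybutyryl-CoA.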
4-MU autofl – qHTS Assay for Spectroscopic Profiling in 4-MU Spectral Region; compound autofluorescence, 340/450 nm, 4-MU equivalents; active compounds read high; 59,000 tested, 11% active; max dye-equivalent concentration, M; in the data active = max dye-equivalent concentration above about 10 nM; inconclusive = mostly about 1.1 nM to 9.6 nM
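Compounds in 100 mM Tris, pH 8.0, sat 15 min at room temperature before fluorescence was read at 340 nm excitation/450 nm emission; a per-plate six-point 4-MU standard curve converted signals to dye-equivalent concentration at each compound concentration.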
CRE Fsk mod – Cell signaling CRE-BLA (Fsk stim); CHO CRE-bla reporter (cAMP response element driving beta-lactamase), forskolin EC10, beta-lactamase ratio; Potency, µM (top dose mostly 38.2 µM), most hits filed as activators; 71,000 tested, 2.5% active; AID 662, 2007; active = well fitted activation curve with a large enough effect in the signal ratio, with a control signal flat, not every such curve was filed as active; inconclusive = small, poorly fitted or top-dose-only effect, or effect the other way, or a change in a side signal; the % refers to the signal ratio
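Forskolin analogue NKH 477 at EC10 stimulated CRE-driven beta-lactamase in CHO cells alongside compound dilution series. Beta-lactamase was measured with CCF4, excitation 405 nm, emission ratio 460/530 nm.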
AID923 – qHTS Assay for Allosteric/Competitive Inhibitors of Caspase-1: Spectroscopic Profiling in AFC Spectral Region; compound fluorescence, AFC spectral region (405/520 nm); Potency, µM (top dose mostly 57.5 µM), most hits filed as activators; 75,000 tested, 1.1% active
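Titrations up to 57 uM read every 20 sec for 3 min (405/520 nm) with 50 nM caspase 1 and 5 uM Ac-WEHD-AFC, pH 7.5 HEPES buffer. Fluorescence-vs-time intercept gave baseline, scaled against on-plate AFC standard.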
A350 autofl – qHTS Assay for Spectroscopic Profiling in A350 Spectral Region. Compound autofluorescence, 340/450 nm, Alexa 350 dye-equivalents; active compounds read high. max dye-equivalent concentration, M. 59,000 tested, 11% active. AID 590, 2007; in the data active = max dye-equivalent concentration above about 10 nM; inconclusive = mostly about 1.1 nM to 9.6 nM
Numbers stand for hits; 0 = inactive; ? = inconclusive; - = no result given; [ ] = another dose, or the depositor's remark. Unless noted, calls follow the shape of the dose curve; as a rule, active = well fitted curve in the direction sought with a large enough effect; inconclusive = small, poorly fitted or top-dose-only effect, or another doubt; inactive = no such curve, though single readings can be large; an effect the other way counts as inactive or inconclusive.

SMILES	HSD17B inh	HADH2 inh	4-MU autofl	CRE Fsk mod	AID923	A350 autofl
COc1ccc2[nH]c(=O)c(CN(C(=O)C3CCCO3)c3cccc(C)c3)cc2c1 (stereo not given)	0	0	1.8e-07M	0	0	2.3e-07M
CCOC(=O)COc1cccc2c(=O)n(CC(=O)NCc3ccc4c(c3)OCO4)ccc12	0	0	-	13µM	0	-
CN1CCc2nc(N)nc(-c3nc(N)nc4c3CN(C)CC4)c2C1	0[11.4 µM]	0[11.4 µM]	1.3e-07M	0[7.6 µM]	0[11.5 µM]	1.2e-07M
CC(=O)c1ccc(OC2C(O)COC2/C=C/c2ccc(Cl)cc2)cc1 (stereo not given)	0[11.4 µM]	0[11.4 µM]	-	-	0[11.5 µM]	-
Brc1ccc2[nH]c3nc(SCCN4CCOCC4)nnc3c2c1	0	0	0	2.5µM	0	0
CCNC(=O)[C@H](C)/C=C/C(NC(=O)OCc1ccccc1)c1ccc(C(=O)OC)cc1 (stereo not given in full)	0	0	-	0	0	-
CO[C@@H]1COC(=O)C/C=C\[C@H](C)[C@H](OC)COC(=O)[C@H](C)NC(=O)C/C=C\[C@H]1C	0[11.4 µM]	0[11.4 µM]	-	-	0[11.5 µM]	-
CCCCS(=O)(=O)c1sc2nc(C)cc(C)c2c1N	0	0	1.98e-08M	0	0	2.1e-08M
O=C(Cn1nnc2c(cnn2-c2ccc(F)cc2)c1=O)c1ccccc1F	0	0	6.83e-08M	0	0	5.67e-08M
Cc1cc(-c2nc3ccccc3o2)c2ccccc2n1	0	0	?	?	0	1.1e-08M
O=C(c1ccccc1F)N(Cc1ccc(F)cc1)C1CCS(=O)(=O)C1 (stereo not given)	0	0	1.5e-08M	0	0	2.1e-08M
CCOC(=O)C1CCN(C(=O)Nc2ccc(Cl)cc2Cl)CC1	0	0	0	0	0	0
CN(C)c1ncnc2ccc(-c3ccccc3C(F)(F)F)cc12	0	0	0	?	0	0
CCCCN(C)C(=O)CCC(=O)Nc1ccc2nc(N3CCOCC3)cc(C)c2c1	25.1µM	7.94µM	1.45e-06M	?	0	1.35e-06M
COc1ccc(C(C)C(=O)c2ccc(O)cc2O)cc1 (stereo not given)	0	-	-	-	0	-
CN(C)Cc1nc2c([nH]1)c(=O)n(C)c(=O)n2C	25µM	0	-	0	0	-
Nc1nc(NC(=O)c2ccco2)nn1-c1ccccc1	0	0[11.4 µM]	-	0[7.6 µM]	0	-
Cc1cc(C)n(CCO)c(=O)n1	0	?	1.4e-07M	?	0	1.8e-07M
O=C1O[C@@H]([C@@H](O)CO)[C@@H](O)[C@H]1O	0	0	0	0	0	0
COC(=O)c1cc(Br)ccc1OC(=O)c1cccnc1	0	0	0	0	0	0
COc1cc(OC)cc(C(=O)N2CCN(c3ccccc3F)CC2)c1	0	0	0	0	0	0
NC(N)=NC[C@H](N)C(=O)O	0[11.4 µM]	0[11.4 µM]	0	0[7.6 µM]	0[11.5 µM]	0
OC[C@@H]1O[C@@H](n2cnc3c(SCc4ccccc4)ncnc32)[C@@H](O)[C@H]1O	0[11.4 µM]	0[11.4 µM]	0	0[7.6 µM]	0[11.5 µM]	0
Cc1ccc(OCCCC(=O)Nc2ccc(N3CCOCC3)cc2)c(C)c1	0	0	0	0	0	0
CN(C)CCNC(=O)c1ccc(-n2c(=O)c(=O)[nH]c3ccccc32)cc1	0	0	-	-	0	-
CC(C)(C)N1C(=O)[C@H]2[C@H]3[C@H](O)[C@H](O)C/C(=N/OC[C@@H](O)COCc4ccco4)[C@@H]3CC[C@@H]2C1=O	0[11.4 µM]	0[11.4 µM]	-	-	0[11.5 µM]	-
Cn1c(=O)c(C#N)c(-c2ccccc2)n2cnnc12	0	?	?	0	0	?
c1ccc(-c2nc3ccccc3o2)nc1	32µM	0	0	?	0	0
O=c1c2[nH]c3ccccc3c2ncn1CCN1CCCCC1	0	0	0	0	0	0
